BCLXL inh – blocks human Bcl-xL binding to Bim BH3 peptide; Q07817; GST-Bcl-xL / FITC-Bim BH3 peptide fluorescence polarization; inhibition, % at 10.9 µM; 0.7% of 320,000 active; AID 2129;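 active means inhibition above the mean of all tested compounds plus 3 SD, cutoff set per campaign, cut at about 30% in these data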;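 further: inhibitors lower millipolarization by displacing the labeled peptide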
Target sequence (Q07817 whole entry, looked up): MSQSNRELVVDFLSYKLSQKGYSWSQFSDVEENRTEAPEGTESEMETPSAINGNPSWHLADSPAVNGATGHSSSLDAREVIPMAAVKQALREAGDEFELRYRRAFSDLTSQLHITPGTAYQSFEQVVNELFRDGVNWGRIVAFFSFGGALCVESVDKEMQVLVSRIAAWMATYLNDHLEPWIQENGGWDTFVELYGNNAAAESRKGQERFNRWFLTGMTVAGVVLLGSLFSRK
eLon inh – inhibitors of E. coli Lon protease | P0A9M0 | purified E. coli Lon protease, fluorescence polarization | inhibition, % at 7.94 µM | 0.42% of 360,000 active | AID 602123; in the data active means inhibition above about 13%, passing the limit was not always enough
MCL1-BIM inh – inhibitors of human MCL1 binding to BIM-BH3 peptide; GST-MCL1 / FITC-Bim-BH3 fluorescence polarization; 0.68% of 320,000 active; inhibition, % at 10.9 µM; Q07820;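 active means inhibition above the mean inhibition of all tested compounds plus 3 SD, set per campaign, cut at about 40% in these data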;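 further: higher means more loss of mP so more displacement of Bim peptide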
EBV gp42 block – blocks Epstein-Barr virus glycoprotein 42 binding; Q1HVG2; Fluorescence polarization binding assay, mP read-out; inhibition, % (tested at 21.74 µM); 0.42% of 220,000 active; in the data active means inhibition above about 50%
MEX-5 binding – C. elegans MEX-5 TCR-2 RNA binding activity; 0.38% of 300,000 active; MEX-5/FITC-TCR2 RNA binding, fluorescence polarization; hits give low values; activity score (negative = inhibition of binding), % at 10 µM; AID 1832; Q9XUB2;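 active means inhibition past about -25% in most replicates, and total fluorescence under double the plate's negative control median, limit read from the data; inconclusive means replicates evenly split on the limit, or fluorescence at least double controls; inactive means too little inhibition in most replicates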
GLD-1 RNA inh – GLD-1-TGE RNA interaction inhibition (C. elegans). Q17339. purified GLD-1 + fluorescein TGE RNA, fluorescence polarization. inhibition, % at 5.96 µM. 0.44% of 320,000 active. AID 2280;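 active means percent inhibition above a per-plate cutoff, the plate mean of test compounds plus 3 SD, cut at about 30% in these data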
A number is an active result; - = inactive; ? = inconclusive; . = no result shown. Shown are actives, neighbours in structure and some others; about 1.5% of the full set was active somewhere.

SMILES	BCLXL inh	eLon inh	MCL1-BIM inh	EBV gp42 block	MEX-5 binding	GLD-1 RNA inh
CC1(c2ccc3noc(-c4ccccc4)c3c2)OCCO1	-	-	-	-	-	-
COc1ccc(/C(C)=N/NC(=O)c2ccc(CSc3nncn3C)cc2)cc1	-	-	-	-	-	-
COc1ccc(NC(=O)c2noc3c2CCC3)cc1	-	-	-	-	-	-
Nc1nc2ncc(C(=O)c3cc(Cl)cc(Cl)c3O)cc2s1	32	-	-	-	-	-
CCOc1ccc2sc(NS(=O)(=O)c3ccc(OC)c(OC)c3)nc2c1	64	-	-	-	-	-
O=C(c1ccccc1)c1ccc2nc(-c3ccco3)c(-c3ccco3)nc2c1	31.5	-	-	-	-	-
COC(=O)c1cc(-c2ccc(OC)c(OC)c2)c2c(=O)[nH]c(=O)n(C)c2n1	-	-	-	.	-	-
Cc1nnc(N2C(=O)C(O)=C(C(=O)c3ccco3)C2c2ccc(C(C)(C)C)cc2)s1 (stereo unspecified)	33.0	-	-	-	-	31.5
COc1ccccc1/C=N/N1C(=O)c2cccc3cccc(c23)C1=O	43.4	-	-	-	-	-
CCCCOc1ccc(Nc2cc(Cl)ccc2C(=O)O)cn1	36.9	-	-	-	-	-
CC(C)(C)C(=O)C(C(c1ccccc1)N1CCOCC1)N1CCOCC1 (stereo unspecified)	.	-	.	.	.	.
C=CCC(C(=O)OC)(C(=O)OC)c1ccccc1[N+](=O)[O-]	-	-	-	-	-	-
COC(=O)CCC(=O)OC1(C)C(=O)C2=CN(C3CC3)C(c3ccc(OC)cc3)=CC2=C(Br)C1=O (stereo unspecified)	-	-	-	.	-	-
Cc1ccc(C)c(N2N=C(C(=O)N(CC(C)C)c3c(N)n(Cc4ccccc4)c(=O)[nH]c3=O)CCC2=O)c1	-	-	-	.	-	61
COc1ccc(/C=C2\SC(c3ccc(C)cc3)=NC2=O)cc1OC	-	-	-	52.9	?	-
CCc1ccccc1NC(=O)CN(C1CCCCC1)S(C)(=O)=O	-	-	-	.	-	-
CC1(C)Cc2c(cnn2-c2cccc(F)c2)C(NC(=O)CSc2ccccn2)C1 (stereo unspecified)	-	-	-	.	-44.5	-
O=C(NCCCn1ccnc1)C1CCCN(S(=O)(=O)c2ccc(F)cc2)C1 (stereo unspecified)	-	-	-	.	-	-
CC1=CC(c2ccccc2)n2nc(NC(=O)CCC(=O)O)nc2N1 (stereo unspecified)	-	-	-	-	-	-
CCN(CC)c1ccc2cc(C(=O)NNC(=O)c3ccc(S(=O)(=O)N4CCCCC4)cc3)c(=O)oc2c1	-	-	-	173.6	?	-
Cc1ccccc1C(=O)Nc1ccnn1C1CCN(C(C)Cc2ccccc2F)CC1 (stereo unspecified)	39.0	-	42.0	.	-	-
COc1cccc(-c2cccc(NC(=O)C3CCN(C4CCOCC4)CC3)c2)c1	-	-	-	.	-	-
CSCCC(NC(=O)c1ccccc1Cl)C(=O)Nc1ccc(C)c(S(=O)(=O)N2CCOCC2)c1 (stereo unspecified)	-	-	-	.	-	-
N=C1/C(=C\c2coc3ccc(O)cc3c2=O)C(=O)N=C2SC=CN12	60.9	-	-	-	?	54.9
Oc1oc(-c2ccc(Br)cc2)nc1C=Nc1ccc(Br)cn1	-	-	-	-	-	-
SMILES	BCLXL inh	eLon inh	MCL1-BIM inh	EBV gp42 block	MEX-5 binding	GLD-1 RNA inh
COc1ccc(O)c(C(=O)C2c3ccccc3C(=O)N2c2ccc(C)cc2)c1 (stereo unspecified)	31.1	-	-	-	-	-
Cc1cccc(C=Nc2ccc3c(c2)oc2ccccc23)c1O	-	-	-	-	-	-
COc1ccccc1CN(C(=O)CCl)C(C(=O)NC1CCCCC1)c1ccncc1 (stereo unspecified)	30.5	24.7	-	-	.	-
COc1ccc(C(=O)Nc2nc(-c3ccc([N+](=O)[O-])cc3)c(-c3ccccc3)s2)cc1	-	-	-	.	-161.7	-
COc1cc(/C=C2\CCCc3c2nc2ccccc2c3C(=O)O)cc(Br)c1O	-	-	-	.	-	-
O=C(CSc1nc(-c2ccc(F)cc2)nc2c1Cc1ccccc1O2)Nc1cccc(C(=O)O)c1	.	-	.	71.1	-	.
Cn1nnnc1SCC(=O)Nc1ccccc1N1CCCCC1	-	-	-	139.7	-	-
